Compounds without any hit were thinned out: in the full panel of roughly 83,000, 20% have a hit.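 Results are percent growth after 48 hours of single-concentration exposure. 100 means growth as in untreated cells, lower positive values show inhibition; negative values down to -100 show cell death.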
What was measured:
Experiment in all cases: NCI-60 one-dose screen, 48 h (100 = growth as untreated, 0 = no growth, -100 = all killed)
Conditions in all cases: 10 µM unless noted; active = growth percent below 10; inactive = the rest
NCI-H23 lung = tested on: NCI-H23 lung
NCI-H226 lung = tested on: NCI-H226 lung
NCI-H322M lung = tested on: NCI-H322M lung
HOP-62 NSCLC = tested on: HOP-62 NSCLC
NCI-H460 lung = tested on: NCI-H460 lung
HOP-92 NSCLC = tested on: HOP-92 NSCLC
NCI-H522 lung = tested on: NCI-H522 lung
A549/ATCC NSCLC = tested on: A549/ATCC NSCLC
786-0 renal = tested on: 786-0 renal
COLO 205 colon = tested on: COLO 205 colon
DU-145 prostate = tested on: DU-145 prostate
K-562 leukemia = tested on: K-562 leukemia
MALME-3M melanoma = tested on: MALME-3M melanoma
MDA-MB-231 breast = tested on: MDA-MB-231 breast
RXF 393 renal = tested on: RXF 393 renal
SF-268 CNS = tested on: SF-268 CNS
SF-295 CNS = tested on: SF-295 CNS
SF-539 CNS = tested on: SF-539 CNS
UACC-257 melanoma = tested on: UACC-257 melanoma
M14 melanoma = tested on: M14 melanoma

Measured: growth

CCOc1ccc(C(=O)NCC(C)C)cc1
inactive: NCI-H23 lung 107% | NCI-H226 lung 104% | NCI-H322M lung 101% | HOP-62 NSCLC 95.8% | NCI-H460 lung 103% | HOP-92 NSCLC 103% | NCI-H522 lung 97.8% | A549/ATCC NSCLC 108% | 786-0 renal 97.6% | COLO 205 colon 101% | DU-145 prostate 110% | K-562 leukemia 102% | MALME-3M melanoma 101% | MDA-MB-231 breast 93.2% | RXF 393 renal 108% | SF-268 CNS 102% | SF-295 CNS 99.5% | SF-539 CNS 94.4% | UACC-257 melanoma 110% | M14 melanoma 97%

CCCCCC#CC(=O)O
inactive: NCI-H23 lung 109% | NCI-H226 lung 107% | NCI-H322M lung 98.7% | HOP-62 NSCLC 98.2% | NCI-H460 lung 110% | HOP-92 NSCLC 83.6% | NCI-H522 lung 90.6% | A549/ATCC NSCLC 97% | 786-0 renal 99% | COLO 205 colon 107% | DU-145 prostate 132% | K-562 leukemia 103% | MALME-3M melanoma 99.9% | MDA-MB-231 breast 110% | RXF 393 renal 125% | SF-268 CNS 110% | SF-295 CNS 103% | SF-539 CNS 103% | UACC-257 melanoma 104% | M14 melanoma 120%

CC(c1ccccc1)N(C)C (stereo not given)
inactive: NCI-H23 lung 110% | NCI-H226 lung 95.3% | NCI-H322M lung 92.3% | HOP-62 NSCLC 87.9% | NCI-H460 lung 107% | HOP-92 NSCLC 111% | NCI-H522 lung 98% | A549/ATCC NSCLC 106% | 786-0 renal 104% | COLO 205 colon 103% | DU-145 prostate 119% | K-562 leukemia 28% | MALME-3M melanoma 141% | MDA-MB-231 breast 99.1% | RXF 393 renal 124% | SF-268 CNS 108% | SF-295 CNS 131% | SF-539 CNS 103% | UACC-257 melanoma 116% | M14 melanoma 92.1%

CCCC1OC(c2ccco2)OCC1CC (stereo not given)
inactive: NCI-H23 lung 96.8% | NCI-H226 lung 111% | NCI-H322M lung 102% | HOP-62 NSCLC 105% | NCI-H460 lung 113% | HOP-92 NSCLC 105% | NCI-H522 lung 80.5% | A549/ATCC NSCLC 87.5% | 786-0 renal 105% | COLO 205 colon 106% | DU-145 prostate 104% | K-562 leukemia 105% | MALME-3M melanoma 118% | MDA-MB-231 breast 102% | RXF 393 renal 136% | SF-268 CNS 101% | SF-295 CNS 105% | SF-539 CNS 106% | UACC-257 melanoma 93.1% | M14 melanoma 102%

O=C(CCl)Oc1ccc([N+](=O)[O-])cc1
inactive: NCI-H23 lung 108% | NCI-H226 lung 102% | NCI-H322M lung 106% | HOP-62 NSCLC 98.9% | NCI-H460 lung 107% | HOP-92 NSCLC 78.5% | NCI-H522 lung 107% | A549/ATCC NSCLC 108% | 786-0 renal 108% | COLO 205 colon 116% | DU-145 prostate 113% | K-562 leukemia 103% | MALME-3M melanoma 116% | MDA-MB-231 breast 119% | RXF 393 renal 99.5% | SF-268 CNS 109% | SF-295 CNS 97.3% | SF-539 CNS 109% | UACC-257 melanoma 112% | M14 melanoma 103%

O=Cc1ccc(Cl)c(Cl)c1
inactive: NCI-H23 lung 99.1% | NCI-H226 lung 98.1% | NCI-H322M lung 106% | HOP-62 NSCLC 97% | NCI-H460 lung 107% | HOP-92 NSCLC 68.5% | NCI-H522 lung 96.5% | A549/ATCC NSCLC 102% | 786-0 renal 109% | COLO 205 colon 104% | DU-145 prostate 94.8% | K-562 leukemia 104% | MALME-3M melanoma 98.7% | MDA-MB-231 breast 116% | RXF 393 renal 94.3% | SF-268 CNS 101% | SF-295 CNS 119% | SF-539 CNS 117% | UACC-257 melanoma 96.4% | M14 melanoma 102%

Cc1cc(C(=O)c2ccccc2)cc(C)c1O
inactive: NCI-H23 lung 98.2% | NCI-H226 lung 99.2% | NCI-H322M lung 101% | HOP-62 NSCLC 95.2% | NCI-H460 lung 110% | HOP-92 NSCLC 74.3% | NCI-H522 lung 104% | A549/ATCC NSCLC 102% | 786-0 renal 100% | COLO 205 colon 103% | DU-145 prostate 113% | K-562 leukemia 94.7% | MALME-3M melanoma 94.1% | MDA-MB-231 breast 124% | RXF 393 renal 116% | SF-268 CNS 102% | SF-295 CNS 107% | SF-539 CNS 90.4% | UACC-257 melanoma 115% | M14 melanoma 103%

Cc1ccc2[nH]c3ccccc3c2c1
inactive: NCI-H23 lung 96.9% | NCI-H226 lung 103% | NCI-H322M lung 99.6% | HOP-62 NSCLC 113% | NCI-H460 lung 99.7% | HOP-92 NSCLC 100% | NCI-H522 lung 101% | A549/ATCC NSCLC 102% | 786-0 renal 93.9% | COLO 205 colon 109% | DU-145 prostate 104% | K-562 leukemia 89.8% | MALME-3M melanoma 95.2% | MDA-MB-231 breast 111% | RXF 393 renal 112% | SF-268 CNS 103% | SF-295 CNS 103% | SF-539 CNS 101% | UACC-257 melanoma 104% | M14 melanoma 110%

Reference: PubChem BioAssay (NCI)
